Experimental data taken from ChEMBL document CHEMBL3433997, “St. Jude Leishmania screening dataset” (2016).

Legend:
Type in all cases: functional
[1] = target: Solute carrier family 2, facilitated glucose transporter member 1 (Homo sapiens) (UniProt P11166); experiment: ST_JUDE_LEISH: Cytotoxicity at 2uM final concentration against transgenic Leishmania Mexicana promastigotes LmGLUT1 that are glucose transport deficient and complemented with the human glucose transporter GLUT1. Activity is measured by DNA content using SYBR green in vitro
Chain of Solute carrier family 2, facilitated glucose transporter member 1 (Homo sapiens) (P11166 whole entry): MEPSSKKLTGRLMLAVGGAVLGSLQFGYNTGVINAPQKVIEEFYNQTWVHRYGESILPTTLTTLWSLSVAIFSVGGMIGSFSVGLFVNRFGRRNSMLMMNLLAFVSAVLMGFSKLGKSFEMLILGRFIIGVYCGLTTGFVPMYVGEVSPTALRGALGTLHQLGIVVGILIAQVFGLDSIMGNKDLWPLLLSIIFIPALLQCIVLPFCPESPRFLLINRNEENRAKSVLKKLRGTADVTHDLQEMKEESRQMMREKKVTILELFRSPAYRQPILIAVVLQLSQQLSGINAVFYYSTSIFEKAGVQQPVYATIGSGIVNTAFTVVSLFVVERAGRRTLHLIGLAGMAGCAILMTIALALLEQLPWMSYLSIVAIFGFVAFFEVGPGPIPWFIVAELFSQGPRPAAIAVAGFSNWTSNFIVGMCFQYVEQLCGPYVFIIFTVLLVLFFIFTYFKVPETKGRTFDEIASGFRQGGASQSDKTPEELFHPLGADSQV

[2] = target: Hexose transporter 1 (Plasmodium falciparum) (UniProt O97467); experiment: ST_JUDE_LEISH: Cytotoxicity at 2uM final concentration against transgenic Leishmania Mexicana promastigotes LmPfHT that are glucose transport deficient and complemented with the Plasmodium falciparum hexose transporter. Activity is measured by DNA content using SYBR green in vitro
[3] = target: Glucose transporter (Leishmania mexicana) (UniProt O61059); experiment: ST_JUDE_LEISH: Cytotoxicity at 2uM final concentration against transgenic Leishmania Mexicana promastigotes LmGT2 that are glucose transport deficient and complemented with the L. Mexicana glucose transporter 2. Activity is measured by DNA content using SYBR green in vitro

Row | SMILES | inhibition [1] [%] | inhibition [2] [%] | inhibition [3] [%]
1 | FC(F)(F)COc1ccc2ccccc2c1CCNCCCCNCCc1c(OCC(F)(F)F)ccc2ccccc12 | 105 | 103 | 107
2 | COc1ccc(CCN(C)CCOc2ccc(NC(=O)c3cccc4cc5ccccc5nc34)cc2)cc1OC | 2.4 | 1.69 | 1.88
3 | c1ccc(CCNCc2cccc(-c3ccc(CNc4ccc5ncccc5c4)cc3)c2)cc1 | 4.72 | 3.92 | 3.8
4 | O=C(Nc1ccc(-c2nc3ccccc3[nH]2)cc1)c1cncc(Br)c1 | 4.2 | 2.44 | 1.81
5 | CCNc1cc(C(=O)N[C@@H](Cc2ccccc2)[C@H](O)CNC2CCC(F)(F)CC2)c(F)c(N2CCCCS2(=O)=O)c1 | -0.9 | -1.47 | -1.39
6 | N#Cc1ccc(N/C(=N\c2ccccc2Br)N(C2CCCCC2)C2CCCCC2)c(O)c1 | 6.11 | 4.65 | 5.56
7 | CC(C)(CNC(=O)C1CCN(CCOCc2ccccc2)CC1)c1nc(-c2ccc(Cl)c(O)c2)c(-c2ccncc2)[nH]1 | 1.22 | 0.65 | 2.74
8 | Cc1cc(OCC2CCCN(c3ncc(C(=O)NC4CC4)cc3Cl)C2)ccc1F (stereo unspecified) | 0.51 | 1.78 | 0.81
9 | NC1=NC(c2ccccc2)N(c2ccc(Cl)c(Cl)c2)C(N)=N1 (stereo unspecified) | 9.2 | 7.89 | 9.84
10 | CCOC(=O)c1c[nH]c2c(ccc3ccccc32)c1=O | -1.23 | 6.87 | 5.93
11 | CC(C)CCNC(=O)c1cnc2c(O)cccc2c1Nc1cccc(NC(=O)c2ccc(F)cc2)c1 | 4.52 | 7.98 | 0.01
12 | O=C(Cc1ccccc1)NC(c1ccco1)c1cc(Cl)c2cccnc2c1O (stereo unspecified) | -0.34 | -0.27 | -0.18
